Data published in PubChem BioAssay AID868 (SRMLSC, 2007).
Screen size: about 190,000 compounds; about 3,500 (1.8%) were called active. Only a selection was taken, and actives are over-represented in it overall. A number with no mark means an inactive call.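 Rule for the calls: active = inhibition above a set limit, 3 SD over mean compound inhibition (cut at about 8.4% in these data); inactive = the rest.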

assay: inhibitors of the yeast RAM network, primary screen, dse1pr::URA3 reporter, 5-FOA selection (AID 868);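 note: 0% = DMSO-only wells with no growth and 100% = 10 µM 1-NA-PP1 full growth; inhibition rescues growth on 5-FOA so higher OD means more RAM inhibition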; details: S. cerevisiae dse1pr::URA3 reporter, 5-FOA growth OD615, 2 d; at 50 µM; hits give high values

Row | SMILES | inhibition
1 | Cc1ccnc(-n2c(C)cc(/C=C3\C(=O)NC(=S)N(C)C3=O)c2C)c1 | 1.13%
2 | O=C(COC(=O)c1ccccc1)Nc1ccc(Cl)cc1C(=O)c1ccccc1 | 8.43% (active)
3 | CN1CCN(C(=S)SCC(=O)Nc2ccc(Cl)cc2C(=O)c2ccccc2)CC1 | -0.25%
4 | CN(C)P(=S)(Nc1ccccc1)C(Cl)(Cl)Cl (stereo not given) | 1.76%
5 | CC(=O)Nc1ccccc1C(=O)OCC(=O)c1cccc2ccccc12 | 9.49% (active)
6 | CCOC(=O)C1SC2(C(F)(F)C(F)F)CC1(O)c1c(c(OC)c3occc3c1OC)O2 (stereo not given) | 9.36% (active)
7 | CC1CCCCN1Cc1cccnc1 (stereo not given) | 1.23%
8 | Cc1ccc(-c2cc(C(=O)N3CCC4(CC3)OCCO4)no2)cc1 | -1.75%
9 | CC1=CC(=Cc2sc3ccccc3[n+]2C)C=C(C)O1 | 0.13%
10 | COc1ccc(NC(=O)N2CCC3(CC2)OCCO3)c(OC)c1 | 4.37%
11 | OCC#CC[N+]1(CC#Cc2ccccc2)CCCC1 | 2.58%
12 | COC(=O)N1C(c2ccccc2)C1c1ccccc1 (stereo not given) | 0.12%
13 | NC(=O)Cn1cc(C(=O)c2ccccc2F)c2ccccc21 | 4.57%
14 | CC(Cc1cccs1)NCc1ccc(Cl)cc1 (stereo not given) | 1.87%
15 | Cc1ccc(-c2nn(CCC#N)cc2C(=O)O)cc1C | -0.13%
16 | O=C(Nc1cccc2ccccc12)N1CCC2(CC1)OCCO2 | 1.87%
17 | O=C(NC(c1ccc(Cl)cc1)P(=O)(Oc1ccccc1)Oc1ccccc1)OCc1ccccc1 (stereo not given) | 11.3% (active)
18 | O=C(Nc1cccc(OC(=O)N2CCCCC2)c1)N1CCOCC1 | -1.26%
19 | O=C(CCNS(=O)(=O)c1ccccc1)Nc1ccc(Cl)cc1C(=O)c1ccccc1 | 2.12%
20 | C=CCN(CC=C)C(=O)Nc1ccc(OCC)cc1 | 1.22%
